Experimental data: PubChem BioAssay AID624202 (National Center for Advancing Translational Sciences (NCATS), 2012)
The campaign covered roughly 380,000 compounds. About 4,000 (1.1%) were called active. Not shown: some 3% with an inconclusive outcome. Calls come from the whole dose curve; as a rule, active = well fitted activation curve with a large enough effect; inconclusive = small, poorly fitted or top-dose-only effect; inactive = no such curve, though single readings can be large or run the other way. The full list was thinned out, with actives kept by preference.

Assay: qHTS Assay to Identify Small Molecule Activators of BRCA1 Expression; note: nearly all actives have a fitted effect of over 80% in size
Conditions: MCF7-BRCA1-FFLuc reporter, luminescence, 48 h; series mostly up to 46.1 µM; activation: at the top concentration
Method in brief: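 Cells: MCF7-BRCA1-FFLuc, 2000/well. Exposure: 48 h, 37 °C, 5% CO2. Read: luminescence, 15 min post-substrate. Controls: genistein 10 microM (maximal activation), DMSO (neutral).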
Potency is the fitted concentration of half-maximal effect.

activation, inactive:
CCOC(=O)c1c(C)[nH]c(C)c1S(=O)(=O)N1CCCC(C(=O)NCc2ccccc2Cl)C1 (configuration not stated) -3.4%
COc1cc(C(=O)Nc2ccc(OCc3cc(=O)n4cc(C)sc4n3)cc2)cc(OC)c1OC 5.16%
CN(C)c1ccc(/C=C/c2sc3ccccc3[n+]2C)cc1 -43.7%
CC(=O)Nc1cccc(-c2cc(NC(C)=O)c3ncc(-c4ccccc4)n3c2)c1 -10.9%
O=C(CC1Oc2ccccc2NC1=O)NCc1ccc(F)cc1 (configuration not stated) 12.5%
Cc1ccc(-c2noc(-c3ccccc3C(=O)NCC3CCCO3)n2)cc1 (configuration not stated) 10.2%
O=S(=O)(c1cccc(C(F)(F)F)c1)N1CCN(c2nc(-c3cccs3)nc3ccccc23)CC1 14.8%
CCN=C1S/C(=C\c2cc(Br)ccc2OCC(=O)OCC)C(=O)N1CC -28.2%
COc1ccc(-c2ocnc2C(=O)Nc2ccc3c(c2)CCC3)cc1 43%
CN(C)CCCn1c(-c2ccc(Cl)cc2)csc1=Nc1ccccc1 -56.6%
CCCCN1CC(c2nc3ccccc3n2CCCCOc2ccc(C)cc2C)CC1=O (configuration not stated) -27.3%
Cc1nn(CC(=O)Nc2ccc3c(c2)nc(CN2CCCCC2)n3C)c(=O)c2ccccc12 -21.1%
N#CNC1=NCN(CCc2ccccc2)CN1 -31%
Cc1ccc(OCC(=O)OCc2cc(=O)n3nc(C4CC4)sc3n2)cc1 0%
COc1ccc(CNc2nc(-c3ccccc3)nn2C(=O)c2ccccc2OC)cc1 65.4%
Cc1ccc(NC(=O)CN2C(=O)CC(C)Sc3ccccc32)c(C)c1 (configuration not stated) -19.1%
Cc1ccc(C)c(NC(=O)c2ccc(OC(=O)c3ccco3)cc2)c1 46.3%
COc1cccc(N2CCN(S(=O)(=O)c3cc(Br)cc4c3N(C(=O)C3CC3)CC4)CC2)c1 3.39%
O=C1N/C(=N\N=C\c2ccco2)SC1Cc1ccc(F)cc1 (configuration not stated) -4.99%
Oc1ccc(Cl)cc1C1C=C(c2ccc3c(c2)OCO3)NC(c2ccc(F)c(Br)c2)N1 (configuration not stated) -37.8%
COc1cc(OC)cc(-c2nc3nc(C)c(CCC(=O)Nc4ccccc4)c(C)n3n2)c1 6.37%
O=C(NC1CCCCC1)c1ccc2c(c1)N(Cc1ccc(Cl)cc1)C(=O)c1ccccc1S2=O (configuration not stated) -29.4%
CCN1CC(CN(C)Cc2nc(-c3ccc(Cl)cc3)no2)CC1=O (configuration not stated) -7.51%
COCCN(C(=O)C(C)C)c1nnc(-c2ccc(C(C)(C)C)cc2)s1 11.9%
COc1ccc(NC(=O)COC(=O)c2n[nH]c3ccccc23)c(OC)c1 -36.1%
COc1ccc(S(=O)(=O)NCCSc2nnnn2-c2ccccc2)cc1 -7.8%
CCc1ccccc1NC(=O)Cc1ccc(NC(=O)N2CCCCc3ccccc32)cc1 0%
Cc1ccccc1OCCSc1nc2ccc(NC(=O)c3ccco3)cc2s1 0%
CCCCN(C)S(=O)(=O)c1ccc(C(=O)Nc2sc3c(c2C(N)=O)CC(C)(C)NC3(C)C)cc1 -0.616%
COc1ccc(C)cc1NC(=O)CCc1c(C)nn(-c2ccc(N3CCOCC3)nn2)c1C 19.3%
Cc1oc2c(c1C(=O)Nc1ccc(F)c(F)c1)C1=NCCN1C=N2 -27.6%
OC(COc1ccc2ccccc2c1)Cn1cncn1 (configuration not stated) 3.96%
CCOC(=O)CC1(NC(=O)c2cc(COc3cncc(Cl)c3)on2)CCCCC1 -2.02%
CCS(=O)(=O)N1CCc2cc(C(=O)NCc3ccc(C)cc3)ccc21 0%
Cc1ccc(C)c(CN2C(=O)c3ccccc3S(=O)c3ccc(C(=O)N4CCOCC4)cc32)c1 (configuration not stated) -8.36%
CC(C)CC(=O)Nc1ccc(Cc2ccncc2)cc1 -0.517%
C[C@H](NC(=O)c1ccccc1)C(=O)OCC(=O)c1c[nH]c2ccccc12 -34.3%
CCOC(=O)C(Cc1ccccc1)NC(=O)CCc1c(C)nc2c(c(C)nn2-c2ccc(C)c(C)c2)c1C (configuration not stated) 1.84%
COc1ccc(-n2c(=O)c3ccccc3n(Cc3ccccc3Cl)c2=O)cc1 13.8%
O=C1Oc2ccccc2C(=O)/C1=C/c1ccccc1O -43.4%
CCOC(=O)c1cccc(NS(=O)(=O)c2cn(C)c(C)n2)c1 -4.82%
CC(C)(C)c1ccc(Oc2ccc(N)cc2)cc1 -82.1%
Cc1cc(NC(=O)Nc2c[nH]c(=O)[nH]c2=O)ccc1Br 10%
CCN(CC)C(=O)CSc1nnc(-c2ccc(S(=O)(=O)NCc3ccccc3Cl)cc2)o1 -7.09%
S=C(Nc1ccc(Br)cc1)NC1CCN(Cc2ccccc2)CC1 5.12%
O=C(Nc1cccc2cccnc12)C(F)(F)F 32.5%
Cn1cc(S(=O)(=O)N2CCCCCC2)cc1C(=O)N1CCN(c2ccc(F)cc2)CC1 -2.6%
O=C(NCCc1ccccc1)C1CC1 32.3%
COc1cc(OC)c(C2C=C(C(=O)O)Nc3ncnn32)cc1OC (configuration not stated) 10.8%
O=c1cc2nc(-c3ccccc3)nc(SCCOc3ccc(Cl)cc3)n2[nH]1 11.2%
COc1ccc(S(=O)(=O)N(C)C)cc1NC(=O)COC(=O)c1n[nH]c2ccccc12 -5.05%
Cc1ccc(S(=O)(=O)N2CCCCC2)cc1NC(=O)c1cccnc1 -7.67%
O=C(NCc1ccccc1Cl)C1CCCO1 (configuration not stated) 11.4%
CCOC(=O)c1cccc(NS(=O)(=O)c2cc(-c3cnc(C)o3)ccc2OC)c1 -14.7%
O=C(c1ccco1)N(Cc1cccs1)c1ccc(O)cc1 0%
Cc1ccccc1-n1c(=O)c2ccccc2n(Cc2ccc(F)cc2)c1=O 1.73%
COc1cccc(C(O)c2nc(-c3ccc(C)c(C)c3)cs2)c1 (configuration not stated) 35.3%
O=C1N=C(N2CCOCC2)S/C1=C\C=C/c1ccccc1 0.869% [at 1.84 µM, scaled: vehicle 0%, 10 µM genistein 100%]
Cc1ccc(Cl)cc1N1CCN(C(=O)CN2C(=O)COc3ccc(S(=O)(=O)N4CCOCC4)cc32)CC1 -21.5%
Cc1ccc(CN(C(=O)c2ccccc2[N+](=O)[O-])c2ccccn2)cc1 0%
CCOC(=O)c1c(NC(=O)C2CC=CCC2C(=O)O)sc(C)c1CC (configuration not stated) 3.34%
Brc1cccc[n+]1Cc1cccc(C[n+]2ccccc2Br)c1 9%
CCc1ccc(NC(=O)N[C@H](C(=O)O)C(C)CC)cc1 (some centres not stated) 0%
CCOC(=O)c1cccc(NC(=O)c2cc(S(=O)(=O)N3CCCC(C)C3)cn2C)c1 (configuration not stated) -55.3%
CCOC(=O)CSc1nnc(CNC(=O)c2cccs2)n1-c1ccccc1 -17.3%
CC(C)(C)C1CCC(C(=O)NCC(c2cccs2)N2CCOCC2)CC1 (configuration not stated) -16.4%
Cc1nc(N2CCOCC2)sc1C(=O)NN -106%
Cc1cc(/C=C2/SC(=O)N(CC(=O)N3CCCC3)C2=O)ccc1N1CCOCC1 24.6%
COc1ccc(CCNc2ncnc3onc(-c4ccc(Cl)cc4)c23)c(OC)c1 -32.5%
CC1(C)CC(=O)C=C(c2ccc(COC(=O)c3cc(F)cc(F)c3)cc2)C1=O -11.8%
Oc1ccc(Br)cc1C1C=C(c2ccc3c(c2)OCO3)NC(c2ccc(Cl)cc2)N1 (configuration not stated) 0%
COc1ccc2cc(CNc3ccc(OC)c(OC)c3)c(=O)n(CC(=O)Nc3ccccc3F)c2c1 6.1%
CCOc1cc(NC(=O)Nc2ccccc2)c(OCC)cc1NC(=O)CC -19.8%
CC(=O)c1ccc(Nc2nc(C(N)c3ccccc3)cs2)cc1 (configuration not stated) 18.7%
CCn1nnnc1SCC(=O)Nc1ccc(N(C)C)cc1 70.3%
CO[C@H]1O[C@@H]2O[C@@]3(C)CC[C@@H]4[C@@H](C)CC[C@@H]([C@H]1C)[C@@]24OO3 -9.91%
Cc1ccc(-c2nn3c(=O)cc(CN4CCN(C(=O)Nc5cccc(C(F)(F)F)c5)CC4)nc3s2)cc1 0.612%
CSc1ccc(CNC(=O)c2ccc(NC(=O)C3=CSCCO3)cc2)cc1 -7.67%
Cc1nc2ccc(S(=O)(=O)NC(C(=O)NCc3ccccc3Cl)C(C)C)cc2s1 (configuration not stated) 12.6%
COC(=O)c1c(NC(=O)CCCOc2ccccc2)sc2c1CCC(C)C2 (configuration not stated) 13.8%
CN(C)c1ccc(C(CC(=O)O)C(=O)O)cc1 (configuration not stated) -8.28%
CS(=O)(=O)N1CCc2cc(C(=O)Nc3ccccc3)ccc21 17.3%
CCCCCCCNc1ccc(/C=C/c2ccnc3ccccc23)cc1 -60.9%

Potency, active:
Cc1ccc(NC(=S)NC2CCCC2)cc1 10 µM
CC(C)CNC(=O)C(=O)Nc1ccc(N(C)C)cc1 2.24 µM
CCC(C)c1ccc(NC(=S)N2CCCC2)cc1 (configuration not stated) 12.6 µM
CCN(CC)c1ccc(C(=O)OCC(=O)c2ccco2)cc1 8.91 µM
CC(C)(C)NC(=O)Cn1nnc(-c2ccccc2Cl)n1 12.6 µM
Cc1ccc(C(=O)Nc2nc3ccc(Cl)cc3s2)o1 0.891 µM
Cc1cc2nc(SCCN3CCOCC3)[nH]c2cc1C 4.47 µM
O=C(CCS(=O)(=O)c1ccccc1)NC1CCCC1 10 µM
COc1ccc(NCCc2ccccn2)cc1 12.6 µM
Cc1ccccc1-n1c(C)cc(/C=C2\NC(=O)NC2=O)c1C 10 µM
Cc1nn2cc(-c3ccc(Cl)cc3)cnc2c1Br 8.91 µM
C/C(=N\Nc1cccc(C(=O)O)c1)c1ccc2c(c1)Nc1ccccc1S2 7.08 µM
COc1ccc(C2=Nc3cc(C)ccc3OC2)cc1 11.2 µM
COc1ccc2c(Cl)c(C(=O)NCc3ccco3)sc2c1 11.2 µM
CCCCC(=O)Nc1ccc2c(c1)OCCO2 7.08 µM
O=C(Nc1ccc(O)cc1)c1ccc(NC(=O)c2ccco2)cc1 3.16 µM
Cn1cccc1C(=O)OCC(=O)c1ccc(Br)s1 8.91 µM
COc1cccc2sc3cc(NCC[C@@H]4CCCN4C)ccc3c(=O)c12 11.2 µM
CCCNC(=O)c1c(Cl)cnn1-c1ccc(C)cc1 10 µM
